Test results as given in PubChem BioAssay (NCI).
This is part of a sample that, as a whole, favours compounds with a hit. Of some 79,000 tested, about 15% had one in any assay. A number with no mark means an inactive call. Calls of active or inactive are those of the source. Rule as the data show it: active = growth inhibition above about 70%; inactive = the rest.

What was measured:
[1] = NCI Yeast Anticancer Drug Screen. Data for the mec2-1 strain (AID 157); details: S. cerevisiae mec2-1 strain, hits give high values
Method in brief: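 Test agents were screened against the mec2-1 yeast strain, with defined DNA repair or cell cycle alteration. Growth was scored as inhibition against vehicle-only controls.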

[2] = NCI Yeast Anticancer Drug Screen. Data for the rad14 strain (AID 159);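 also: 0% = growth of vehicle-treated control cultures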; details: S. cerevisiae rad14 strain growth inhibition, hits give high values
Method in brief: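 A mutant yeast strain defective in DNA damage repair is treated with compound; inhibition of its growth is scored against untreated, vehicle-exposed cultures.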

[3] = NCI Yeast Anticancer Drug Screen. Data for the sgs1 mgt1 strain (AID 161);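 also: 0% = growth of cultures given vehicle only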; details: S. cerevisiae sgs1 mgt1 strain, hits give high values
Method in brief: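 Inhibition of yeast growth, normalised to vehicle-treated controls, is reported for a strain bearing genetic alterations in DNA damage repair.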

[4] = NCI Yeast Anticancer Drug Screen. Data for the CLN2oe strain (AID 163);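 also: 0% = growth of vehicle-only control cultures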; details: S. cerevisiae CLN2oe strain, hits give high values
Method in brief: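 Here, growth inhibition in a cell-cycle-altered yeast strain after compound exposure was quantified against vehicle control growth.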

[5] = NCI Yeast Anticancer Drug Screen. Data for the cln2 rad14 strain (AID 165);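 also: 0% = growth equal to vehicle treated cultures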; details: S. cerevisiae cln2 rad14 strain, hits give high values
Method in brief: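 Growth of compound-exposed yeast (cln2 rad14 genotype) measured and expressed as inhibition relative to vehicle.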

[6] = NCI Yeast Anticancer Drug Screen. Data for the bub3 strain (AID 167); details: S. cerevisiae bub3 mutant strain, hits give high values
Method in brief: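 Steps: expose the mutant yeast strain to compound; grow alongside vehicle-treated cultures; measure growth; express inhibition against the vehicle cultures.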

[7] = NCI Yeast Anticancer Drug Screen. Data for the wt2 strain (AID 169);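 also: 0% = growth of vehicle-treated yeast cultures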; details: S. cerevisiae wt2 strain growth inhibition, hits give high values
Method in brief: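 Genetically defined yeast strains from a DNA-repair/cell-cycle panel were used. Compound-exposed yeast growth was measured, and the inhibition was calculated relative to vehicle treatment.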

[8] = NCI Yeast Anticancer Drug Screen. Data for the mlh1 strain (AID 171);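 also: 0% = growth of vehicle-treated control cultures of the same strain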; details: S. cerevisiae mlh1 strain growth inhibition, hits give high values
Method in brief: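 Here the genetically defined yeast mutant is grown with each compound, and the extent to which its growth falls below that of vehicle-exposed cells is reported.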

[9] = NCI Yeast Anticancer Drug Screen. Data for the sgs1 strain (AID 173);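 also: 0% = growth of vehicle-only control cultures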; details: S. cerevisiae sgs1 mutant, hits give high values
Method in brief: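 Relative growth inhibition, referenced to vehicle, was determined in a yeast strain with a defined alteration affecting DNA damage repair or cell cycle control after compound exposure.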

[10] = NCI Yeast Anticancer Drug Screen. Data for the mlh1 rad18 strain (AID 175); details: S. cerevisiae mlh1 rad18 strain growth inhibition, hits give high values
Method in brief: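 In this whole-cell yeast screen, a strain with altered DNA damage repair is challenged with compound, and its growth is measured against matched vehicle-treated controls.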

[11] = NCI Yeast Anticancer Drug Screen. Data for the rad18 strain (AID 177); details: S. cerevisiae rad18 mutant growth inhibition, hits give high values
Method in brief: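 Screen uses a yeast strain with a defined lesion in DNA damage repair; compound effect is read as loss of growth compared to untreated vehicle cultures.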

[12] = NCI Yeast Anticancer Drug Screen. Data for the wt1 strain (AID 149);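 also: 0% = growth of vehicle-treated wt1 cultures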; details: S. cerevisiae wt1 strain (SPY 50644) growth inhibition, hits give high values
Method in brief: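 Compounds are added to wt1 yeast cultures. Growth is then measured. Inhibition is expressed relative to vehicle-treated controls.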

[13] = NCI Yeast Anticancer Drug Screen. Data for the rad50EPP+ strain (AID 151);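 also: 0% = growth of vehicle-treated control cultures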; details: S. cerevisiae rad50 mutant strain, hits give high values
Method in brief: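 One strain with a rad50 alteration (rad50EPP+) was compound-treated, its growth then compared to that of vehicle controls.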

[14] = NCI Yeast Anticancer Drug Screen. Data for the mgt1 strain (AID 153); details: S. cerevisiae mgt1 mutant growth inhibition, hits give high values
Method in brief: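 After exposure of the mgt1 yeast mutant to compound, growth was measured and reported as inhibition compared with vehicle controls.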

[15] = NCI Yeast Anticancer Drug Screen. Data for the rad50 strain (AID 155);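 also: 0% = growth of vehicle-only cultures of the same strain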; details: S. cerevisiae rad50 strain growth inhibition, hits give high values
Method in brief: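 Inhibition values express reduced yeast growth in compound-treated cultures relative to vehicle-treated controls.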

[16] = at 5.0 µM (retest, dose inferred, filed as 0.5)
[17] = at 50.0 µM (retest, dose inferred, filed as 5.0)

In the case of `CC(O)C(O)C(O)C(/C=N\Nc1ccccc1)=N/Nc1ccccc1` (stereo unspecified), the growth inhibition ([1]; at 100.0 µM) is reported as 98% (active), the growth inhibition ([2]; at 1.2 µM) is reported as -2% and the growth inhibition ([2]; at 3.7 µM) is reported as -1%. The growth inhibition ([2]; at 11.0 µM) was 4%, the growth inhibition ([2]; at 33.0 µM) was 21% and the growth inhibition ([2]; at 100.0 µM) was 99% (active). The growth inhibition [3, 16] was 3%, the growth inhibition [3, 17] was 56% and the growth inhibition ([3]; at 50.0 µM) was 95.5% (active). The growth inhibition ([4]; at 1.2 µM) was -7%, the growth inhibition ([4]; at 3.7 µM) was -4% and the growth inhibition ([4]; at 11.0 µM) was -5%. It also gave a growth inhibition ([4]; at 33.0 µM) of 18%, a growth inhibition ([4]; at 100.0 µM) of 28% and a growth inhibition [5, 16] of 1%. It also gave a growth inhibition [5, 17] of 49%, a growth inhibition ([5]; at 50.0 µM) of 8.25% and a growth inhibition ([6]; at 1.2 µM) of -3%. The growth inhibition ([6]; at 3.7 µM) was -3%, the growth inhibition [6, 16] was -7% and the growth inhibition ([6]; at 11.0 µM) was 19%. It also gave a growth inhibition ([6]; at 33.0 µM) of 24%, a growth inhibition [6, 17] of 43% and a growth inhibition ([6]; at 50.0 µM) of 69.1%. It also gave a growth inhibition ([6]; at 100.0 µM) of 30%, a growth inhibition ([7]; at 1.2 µM) of 2% and a growth inhibition ([7]; at 3.7 µM) of 8%. The growth inhibition ([7]; at 11.0 µM) was 10%, the growth inhibition ([7]; at 33.0 µM) was 38% and the growth inhibition ([7]; at 100.0 µM) was 99% (active). The growth inhibition ([8]; at 1.2 µM) was 3%, the growth inhibition ([8]; at 3.7 µM) was 4% and the growth inhibition ([8]; at 11.0 µM) was 6%. For the same compound, the growth inhibition ([8]; at 33.0 µM) was 68%, the growth inhibition ([8]; at 100.0 µM) was 98% (active) and the growth inhibition ([9]; at 1.2 µM) was 1%. For the same compound, the growth inhibition ([9]; at 3.7 µM) was 10%, the growth inhibition ([9]; at 11.0 µM) was 11% and the growth inhibition ([9]; at 33.0 µM) was 68%. For the same compound, the growth inhibition ([9]; at 100.0 µM) was 98% (active), the growth inhibition [10, 16] was 7% and the growth inhibition [10, 17] was 65%. For the same compound, the growth inhibition ([10]; at 50.0 µM) was 98.9% (active), the growth inhibition ([11]; at 1.2 µM) was 5% and the growth inhibition ([11]; at 3.7 µM) was 9%. The growth inhibition ([11]; at 11.0 µM) was 9%, the growth inhibition ([11]; at 33.0 µM) was 95% (active) and the growth inhibition ([11]; at 100.0 µM) was 99% (active).
In the case of `CC(=O)OCCOCNC(=S)N/N=C(\C)c1cnccn1`, the growth inhibition ([12]; at 1.2 µM) is reported as -14%, the growth inhibition ([12]; at 3.7 µM) is reported as -11% and the growth inhibition ([12]; at 11.0 µM) is reported as 5%. The growth inhibition ([12]; at 33.0 µM) was 28%, the growth inhibition ([12]; at 100.0 µM) was 69% and the growth inhibition ([13]; at 1.2 µM) was 9%. It also gave a growth inhibition ([13]; at 3.7 µM) of 9%, a growth inhibition ([13]; at 11.0 µM) of -9% and a growth inhibition ([13]; at 33.0 µM) of 0%. The growth inhibition ([13]; at 100.0 µM) was -4%, the growth inhibition ([14]; at 1.2 µM) was 8% and the growth inhibition ([14]; at 3.7 µM) was 9%. For the same compound, the growth inhibition ([14]; at 11.0 µM) was 29%, the growth inhibition ([14]; at 33.0 µM) was 53% and the growth inhibition ([14]; at 100.0 µM) was 82% (active). It also gave a growth inhibition ([15]; at 1.2 µM) of 13%, a growth inhibition ([15]; at 3.7 µM) of -1% and a growth inhibition [15, 16] of -25%. For the same compound, the growth inhibition ([15]; at 11.0 µM) was 15%, the growth inhibition ([15]; at 33.0 µM) was 46% and the growth inhibition [15, 17] was 45%. For the same compound, the growth inhibition ([15]; at 50.0 µM) was 73.4% (active), the growth inhibition ([15]; at 100.0 µM) was 85% (active) and the growth inhibition ([1]; at 1.2 µM) was -17%. For the same compound, the growth inhibition ([1]; at 3.7 µM) was -17%, the growth inhibition [1, 16] was -59% and the growth inhibition ([1]; at 11.0 µM) was -2%. It also gave a growth inhibition ([1]; at 33.0 µM) of 27%, a growth inhibition [1, 17] of 44% and a growth inhibition ([1]; at 50.0 µM) of 59.7%. For the same compound, the growth inhibition ([1]; at 100.0 µM) was 75% (active), the growth inhibition ([2]; at 1.2 µM) was -8% and the growth inhibition ([2]; at 3.7 µM) was -12%. For the same compound, the growth inhibition ([2]; at 11.0 µM) was 5%, the growth inhibition ([2]; at 33.0 µM) was 46% and the growth inhibition ([2]; at 100.0 µM) was 84% (active). The growth inhibition [3, 16] was -15%, the growth inhibition [3, 17] was 43% and the growth inhibition ([3]; at 50.0 µM) was 72.7% (active). For the same compound, the growth inhibition ([4]; at 1.2 µM) was 8%, the growth inhibition ([4]; at 3.7 µM) was 2% and the growth inhibition ([4]; at 11.0 µM) was 12%. The growth inhibition ([4]; at 33.0 µM) was 21%, the growth inhibition ([4]; at 100.0 µM) was 82% (active) and the growth inhibition [5, 16] was -9%. It also gave a growth inhibition [5, 17] of 45%, a growth inhibition ([5]; at 50.0 µM) of 60.8% and a growth inhibition ([6]; at 1.2 µM) of -18%. For the same compound, the growth inhibition ([6]; at 3.7 µM) was 17%, the growth inhibition [6, 16] was -5% and the growth inhibition ([6]; at 11.0 µM) was 24%. For the same compound, the growth inhibition ([6]; at 33.0 µM) was 51%, the growth inhibition [6, 17] was 67% and the growth inhibition ([6]; at 50.0 µM) was 75.3% (active). The growth inhibition ([6]; at 100.0 µM) was 84% (active), the growth inhibition ([7]; at 1.2 µM) was -23% and the growth inhibition ([7]; at 3.7 µM) was -24%. For the same compound, the growth inhibition ([7]; at 11.0 µM) was 6%, the growth inhibition ([7]; at 33.0 µM) was 25% and the growth inhibition ([7]; at 100.0 µM) was 74% (active). It also gave a growth inhibition ([8]; at 1.2 µM) of -1%, a growth inhibition ([8]; at 3.7 µM) of -4% and a growth inhibition ([8]; at 11.0 µM) of 15%. For the same compound, the growth inhibition ([8]; at 33.0 µM) was 49%, the growth inhibition ([8]; at 100.0 µM) was 80% (active) and the growth inhibition ([9]; at 1.2 µM) was -23%. The growth inhibition ([9]; at 3.7 µM) was -15%, the growth inhibition ([9]; at 11.0 µM) was 0% and the growth inhibition ([9]; at 33.0 µM) was 41%. For the same compound, the growth inhibition ([9]; at 100.0 µM) was 80% (active), the growth inhibition [10, 16] was -29% and the growth inhibition [10, 17] was -7%. For the same compound, the growth inhibition ([10]; at 50.0 µM) was 62.4%, the growth inhibition ([11]; at 1.2 µM) was 7% and the growth inhibition ([11]; at 3.7 µM) was -5%. For the same compound, the growth inhibition ([11]; at 11.0 µM) was 13%, the growth inhibition ([11]; at 33.0 µM) was 32% and the growth inhibition ([11]; at 100.0 µM) was 82% (active).
